# Compounds without any hit were thinned out: in the full panel of roughly 83,000, 20% have a hit.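 Step 1: grow cells in 96-well plates. Step 2: add test compound at a single concentration. Step 3: incubate 48 h. Step 4: record percent growth.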 A number with no mark means an inactive call. Activity calls are given as the source filed them. Rule for the calls: active = growth percent below 10; inactive = the rest.
# Experiments:
# Assay in all cases: NCI-60 one-dose screen, 48 h (100 = growth as untreated, 0 = no growth, -100 = all killed)
# NCI-H23 lung = details: 10 µM unless noted
# NCI-H226 lung = details: 10 µM unless noted
# NCI-H322M lung = details: 10 µM unless noted
# HOP-62 NSCLC = details: 10 µM unless noted
# NCI-H460 lung = details: 10 µM unless noted
# HOP-92 NSCLC = details: 10 µM unless noted
# NCI-H522 lung = details: 10 µM unless noted
# A549/ATCC NSCLC = details: 10 µM unless noted
# 786-0 renal = details: 10 µM unless noted
# COLO 205 colon = details: 10 µM unless noted
# DU-145 prostate = details: 10 µM unless noted
# K-562 leukemia = details: 10 µM unless noted
# MALME-3M melanoma = details: 10 µM unless noted
# MDA-MB-231 breast = details: 10 µM unless noted
# RXF 393 renal = details: 10 µM unless noted
# SF-268 CNS = details: 10 µM unless noted
# SF-295 CNS = details: 10 µM unless noted
# SF-539 CNS = details: 10 µM unless noted
# M14 melanoma = details: 10 µM unless noted
# UACC-257 melanoma = details: 10 µM
SMILES,growth (NCI-H23 lung),growth (NCI-H226 lung),growth (NCI-H322M lung),growth (HOP-62 NSCLC),growth (NCI-H460 lung),growth (HOP-92 NSCLC),growth (NCI-H522 lung),growth (A549/ATCC NSCLC),growth (786-0 renal),growth (COLO 205 colon),growth (DU-145 prostate),growth (K-562 leukemia),growth (MALME-3M melanoma),growth (MDA-MB-231 breast),growth (RXF 393 renal),growth (SF-268 CNS),growth (SF-295 CNS),growth (SF-539 CNS),growth (M14 melanoma),growth (UACC-257 melanoma)
C/C(=C\c1csc(C)n1)[C@@H]1C[C@@H]2O[C@]2(C)CCC[C@H](C)[C@H](O)[C@@H](C)C(=O)C(C)(C)[C@@H](O)CC(=O)N1,-70% (active),-60.3% (active),-83.3% (active),-69.5% (active),-85.5% (active),-47.2% (active),-81.4% (active),-79.8% (active),-22.5% (active),-62.5% (active),-78.9% (active),1.67% (active),66.3%,-54.7% (active),-83.3% (active),-47.8% (active),-64.6% (active),-87.4% (active),-44.1% (active),
CC(=O)Nc1nc(C(=O)N2N=C(C)/C(=C/c3ccccc3)C2=O)cs1,108%,107%,102%,99.8%,106%,108%,85.4%,101%,105%,103%,111%,98.4%,96.8%,113%,,105%,108%,97.2%,95.2%,104%
COc1ccc(/C=C2\C(=O)N(C(=O)c3csc(NC(C)=O)n3)N=C2C)cc1,102%,104%,96.7%,100%,105%,99.8%,85.2%,97.3%,100%,99.3%,108%,95.3%,90.5%,105%,,99.1%,105%,104%,98.7%,89.2%
Cc1cc(Cl)ccc1OC(C)C(=O)Nc1nnc(C2CC2)s1 (stereo not given),76.7%,98.5%,124%,94.7%,114%,81.3%,94.6%,86.3%,92.7%,105%,102%,120%,119%,95.1%,,111%,89%,101%,113%,
Nc1nc(-c2cc3ccccc3o2)cc(=O)c(=O)[nH]1,105%,95.7%,95.4%,96.6%,98.1%,-2.74% (active),91.9%,110%,107%,106%,108%,103%,94.3%,98.3%,,96.5%,109%,89.3%,106%,
COc1cc(-c2n[nH]nc2-c2ccc3c(c2)OCCO3)cc(OC)c1OC,22.8%,75.7%,51.4%,8.87% (active),2.69% (active),24.3%,-44.5% (active),16.5%,20.9%,-85.7% (active),10%,8.96% (active),69.7%,33.3%,,15.9%,2.6% (active),-35.9% (active),16.5%,61.7%
COc1cc(C2C3=C(COC3=O)Nc3c2ccc2c3CCCC2)cc2c1OCO2 (stereo not given),16.4%,-5.06% (active),47%,21.9%,3.74% (active),127%,-35.1% (active),25%,18.7%,-67.7% (active),-24.7% (active),12.7%,92.1%,6.67% (active),,8.63% (active),13.3%,4.95% (active),13.3%,
C#CCN1C(=O)/C(=c2\sc3n(c2=O)NC2C(N=3)N(CC)C(=O)N2CC)c2ccccc21 (stereo not given),54.1%,87.4%,95.8%,80.9%,99.2%,76.4%,52.4%,85.6%,61.2%,37.1%,41%,3.27% (active),51.5%,69.9%,,75.5%,86.7%,38.7%,80.7%,
c1cncc(CNc2ccccc2-c2nnc(Nc3ccc4c(c3)OCCO4)o2)c1,20.9%,7.4% (active),49.6%,32.5%,4.61% (active),136%,-28.3% (active),31.8%,42.4%,-21.9% (active),-5.96% (active),14.2%,80.2%,26.4%,,18.7%,12.2%,4.68% (active),12.7%,
COc1cc(CCn2nnc3c(Nc4ccc(N5CCOCC5)cc4)ncnc32)cc(OC)c1,95.1%,90.7%,111%,104%,98.4%,47.3%,88.5%,98.1%,107%,94.9%,99.3%,44.4%,100%,91.9%,,99.7%,100%,87.5%,85.5%,102%
CCc1cccc(C)c1NC(=O)c1sc2nc3c(cc2c1N)C(=O)CCC3,39.1%,62.1%,51.3%,23.3%,8.12% (active),79.2%,-0.871% (active),22.9%,38.7%,-7.24% (active),14.2%,8.64% (active),45.1%,31%,,42.7%,10.8%,-14.4% (active),12.5%,66.6%
COc1ccc(C2CC(c3cccs3)=NN2c2ccc(S(=O)(=O)NC(=O)Nc3ccc(C)cc3)cc2)cc1 (stereo not given),98.5%,110%,104%,76.9%,103%,84.9%,91.5%,102%,104%,-54.6% (active),102%,114%,40.6%,117%,,95.6%,100%,98.3%,58.4%,40.9%
COc1ccc(-c2nnc(COc3ccc(NC(=O)Nc4ccc(Cl)c(C(F)(F)F)c4)cc3F)o2)cc1,-20.2% (active),33.5%,33%,36.4%,-25.4% (active),-13.4% (active),-54.6% (active),11.1%,24.7%,-7.23% (active),13.2%,16.9%,-1.11% (active),-8.46% (active),,20.5%,-3.88% (active),0.516% (active),9.03% (active),30.3%
CC(C)C(C(=O)CCN(C)C)c1ccc(Cl)cc1 (stereo not given),103%,94.9%,99.3%,98.4%,104%,96.8%,74.2%,61.6%,102%,106%,88.6%,96.7%,-90.7% (active),101%,,100%,106%,103%,92.5%,
COc1ccc(-c2nnc(COc3ccc(NS(=O)(=O)c4ccc(OC)cc4)cc3F)o2)cc1,56.6%,57.9%,83.6%,93.9%,77.8%,70.9%,49.2%,62.8%,74.8%,70.6%,80.8%,55.8%,78.6%,82.7%,,84.6%,67.8%,80.5%,78.2%,74.9%
Cc1oc2nc[nH]c(=O)c2c1C(=O)/C=C/c1ccc(Cl)cc1Cl,90%,107%,92.4%,92.6%,93.4%,95.5%,39.1%,78.7%,83.8%,107%,78.2%,17.8%,99.9%,89%,,94.6%,104%,93.3%,93.9%,
CCn1cc(C2NC(=O)c3cc(F)ccc3N2)c2cccc(Cl)c21 (stereo not given),30.8%,49.5%,45.5%,28.5%,6.22% (active),72%,-22.1% (active),3.82% (active),42.3%,-11.5% (active),11.6%,5.32% (active),53.7%,19%,,41.2%,10.4%,-26.6% (active),1.23% (active),

# — PubChem BioAssay (NCI)
